Experiment [1] can be described thus: yeast TOR pathway RPL19A-GFP modulators, primary screen, cell-based, S. cerevisiae, multiplex flow cytometry (AID 1862; in the data active means percent of DMSO control GFP below about 86%;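 further: lower values mimic rapamycin by blocking the RPL19A rise seen in DMSO cells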). Conditions: S. cerevisiae RPL19A-GFP strain, flow cytometry fluorescence, 3 h; at 10 µM; stronger effect = lower value. Background: A flow cytometer gives signals particle by particle.
Experiment [2] can be described thus: modulators of CIT2-GFP expression in yeast, primary screen, S. cerevisiae, GFP fusion, multiplex flow cytometry (AID 1870;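 active means percent response above a set limit, the screen-wide mean plus 3 SD, cut at about 130% in these data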;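 further: barcoded CIT2-GFP strain pooled with four other GFP strains with rapamycin as positive control; median GFP fluorescence per well over plate mean of DMSO wells so 100% = DMSO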). Conditions: 3 h, at 10 µM, stronger effect = higher value.
Experiment [3] in a line: modulators of LAP4-GFP expression in yeast, primary screen, S. cerevisiae, multiplex flow cytometry (AID 1873). Particulars: 3 h, at 10 µM, stronger effect = higher value.
Experiment [4] in a line: modulators of AGP1-GFP expression in yeast TOR pathway, primary screen, cell-based, multiplex flow cytometry, S. cerevisiae (AID 1887;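 active means GFP signal above the screen-wide mean plus 3 SD, that is over about 124.5% of the solvent control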;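 further: AGP1-GFP fusion strain of S. cerevisiae within a five-strain barcoded multiplex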). Particulars: 3 h, at 10 µM, stronger effect = higher value.
Experiment [5] can be described thus: inhibitors of CD8+ T cell-vesicle binding, pilot screen, LFA-1/ICAM-1 modulator project, MLPCN validation set, flow cytometry (AID 2523;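 active means response below a set limit, under 55% cells CD8-positive and vesicle-bound, and CD8 cells' 90th-percentile brightness under 279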;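 on vesicle binding response: mean PE anti-B7-1 fluorescence of CD8+ cells relative to row control; 100% = QL9-loaded vesicles with DMSO vehicle in the same plate row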). Particulars: 2C mouse CD8+ T cells, at 7 µM, stronger effect = lower value; double positive events: measured here: CD8+/vesicle+ event percentage.
The target of experiment [6] is Integrin beta-1 (Homo sapiens) + Integrin alpha-4 (Homo sapiens) (UniProt P13612+P05556). In words: inhibition of HUTS-21 binding to VLA-4, pilot screen, VLA-4 allosteric modulator project, U937 cells, HUTS-21 mAb, flow cytometry, validation set (AID 2674;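 active means inhibition above 50%, about 3 SD of the validation set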;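 further: antibody binding induced by the VLA-4 ligand LDV present at three times its Kd; 0% = LDV ligand with antibody and no compound and 100% = antibody without LDV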). Conditions: HUTS-21 LIBS mAb binding, at 6.7 µM, stronger effect = higher value, binding induced by LDV ligand.
Chain of Integrin beta-1 (Homo sapiens) + Integrin alpha-4 (Homo sapiens) (P05556 whole entry, looked up): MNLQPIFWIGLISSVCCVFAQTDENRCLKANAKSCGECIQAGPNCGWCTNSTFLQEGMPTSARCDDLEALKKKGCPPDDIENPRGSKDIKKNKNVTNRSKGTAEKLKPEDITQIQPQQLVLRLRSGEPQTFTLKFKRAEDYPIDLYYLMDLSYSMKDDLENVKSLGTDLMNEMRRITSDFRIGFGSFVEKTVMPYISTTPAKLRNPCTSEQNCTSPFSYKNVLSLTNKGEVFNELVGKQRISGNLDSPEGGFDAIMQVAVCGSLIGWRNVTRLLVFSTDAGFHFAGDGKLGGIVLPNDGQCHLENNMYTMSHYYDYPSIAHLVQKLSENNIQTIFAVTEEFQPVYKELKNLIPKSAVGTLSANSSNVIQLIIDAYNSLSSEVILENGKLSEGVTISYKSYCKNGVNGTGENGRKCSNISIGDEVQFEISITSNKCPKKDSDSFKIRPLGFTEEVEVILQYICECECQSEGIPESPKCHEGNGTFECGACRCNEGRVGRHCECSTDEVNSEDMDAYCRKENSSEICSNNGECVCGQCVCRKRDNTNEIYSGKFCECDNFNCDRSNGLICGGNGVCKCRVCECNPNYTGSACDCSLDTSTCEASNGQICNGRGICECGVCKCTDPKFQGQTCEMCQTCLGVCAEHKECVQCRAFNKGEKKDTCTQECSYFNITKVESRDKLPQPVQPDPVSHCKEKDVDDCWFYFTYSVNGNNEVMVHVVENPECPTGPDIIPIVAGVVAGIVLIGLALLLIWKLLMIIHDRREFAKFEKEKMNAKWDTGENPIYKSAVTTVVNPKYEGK
Chain of Integrin beta-1 (Homo sapiens) + Integrin alpha-4 (Homo sapiens) (P13612 whole entry, looked up): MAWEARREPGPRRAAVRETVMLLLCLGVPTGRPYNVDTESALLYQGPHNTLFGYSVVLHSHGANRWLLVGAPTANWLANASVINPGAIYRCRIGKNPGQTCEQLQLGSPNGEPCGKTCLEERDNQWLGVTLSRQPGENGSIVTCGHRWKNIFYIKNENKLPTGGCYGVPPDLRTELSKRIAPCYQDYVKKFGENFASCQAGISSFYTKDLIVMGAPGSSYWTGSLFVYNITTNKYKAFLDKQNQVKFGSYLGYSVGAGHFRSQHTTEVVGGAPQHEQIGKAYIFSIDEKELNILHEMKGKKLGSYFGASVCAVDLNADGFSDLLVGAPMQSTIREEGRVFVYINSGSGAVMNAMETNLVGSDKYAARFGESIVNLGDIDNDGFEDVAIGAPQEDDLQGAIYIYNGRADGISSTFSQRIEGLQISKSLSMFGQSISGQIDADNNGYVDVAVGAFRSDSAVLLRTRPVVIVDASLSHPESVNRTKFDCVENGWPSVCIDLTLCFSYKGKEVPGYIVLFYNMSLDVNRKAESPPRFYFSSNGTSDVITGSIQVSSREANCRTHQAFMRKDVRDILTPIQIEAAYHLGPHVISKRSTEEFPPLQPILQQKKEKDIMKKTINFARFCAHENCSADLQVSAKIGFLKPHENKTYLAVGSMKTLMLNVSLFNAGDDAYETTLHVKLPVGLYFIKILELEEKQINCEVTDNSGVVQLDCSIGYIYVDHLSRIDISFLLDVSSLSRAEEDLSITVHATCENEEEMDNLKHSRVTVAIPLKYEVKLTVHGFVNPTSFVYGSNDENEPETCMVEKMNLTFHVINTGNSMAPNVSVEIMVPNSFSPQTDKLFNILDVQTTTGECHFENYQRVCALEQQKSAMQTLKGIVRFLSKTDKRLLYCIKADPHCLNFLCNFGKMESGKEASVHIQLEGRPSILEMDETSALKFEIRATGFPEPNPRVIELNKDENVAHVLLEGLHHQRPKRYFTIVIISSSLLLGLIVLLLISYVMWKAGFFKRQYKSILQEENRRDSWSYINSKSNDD
A short description of experiment [7]: superoxide lowering in aged yeast cells, pilot screen, validation compound set (AID 2706;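 active means superoxide response below 65% of plate, a cut near 3 SD across the whole screen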;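 further: yeast exposed to compound for one week at 30 degrees C before staining; 100% = mean of all compound wells on the same plate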). Conditions: S. cerevisiae aging, superoxide DHE fluorescence; at 10 µM, stronger effect = lower value.
The target in experiment [8] is Beta-adrenergic receptor kinase 1 (Homo sapiens) (UniProt P25098). In words: GRK2 binders displacing RNA aptamer, biochemical, validation, human GRK2, bead flow cytometry (AID 488806;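 active means aptamer binding inhibition above 30%, about 3 SD of noise from non-fluorescent compounds; inactive means inhibition at or below 30%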). Conditions: bead-bound GRK2, FAM-aptamer displacement, at 10 µM, stronger effect = higher value.
Chain of Beta-adrenergic receptor kinase 1 (Homo sapiens) (P25098 whole entry, looked up): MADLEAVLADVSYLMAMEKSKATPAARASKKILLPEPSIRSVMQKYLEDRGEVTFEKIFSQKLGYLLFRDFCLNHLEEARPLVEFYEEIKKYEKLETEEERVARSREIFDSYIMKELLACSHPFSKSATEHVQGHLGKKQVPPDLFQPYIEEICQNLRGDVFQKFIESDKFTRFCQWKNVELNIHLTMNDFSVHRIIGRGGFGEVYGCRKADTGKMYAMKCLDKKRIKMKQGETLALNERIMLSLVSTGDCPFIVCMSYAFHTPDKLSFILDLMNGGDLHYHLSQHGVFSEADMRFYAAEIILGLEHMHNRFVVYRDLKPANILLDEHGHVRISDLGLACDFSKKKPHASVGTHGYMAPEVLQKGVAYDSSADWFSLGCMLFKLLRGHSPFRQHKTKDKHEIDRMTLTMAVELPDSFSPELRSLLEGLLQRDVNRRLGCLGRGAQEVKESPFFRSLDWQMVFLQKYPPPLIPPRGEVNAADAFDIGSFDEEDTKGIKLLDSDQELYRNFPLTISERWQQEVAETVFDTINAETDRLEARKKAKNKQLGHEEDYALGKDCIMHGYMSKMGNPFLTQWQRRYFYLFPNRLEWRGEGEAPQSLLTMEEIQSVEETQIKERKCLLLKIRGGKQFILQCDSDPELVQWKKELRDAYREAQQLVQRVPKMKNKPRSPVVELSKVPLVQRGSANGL
Experiment [9] deals with Beta-2 adrenergic receptor (Homo sapiens) (UniProt P07550). The experiment can be described thus: beta2AR agonists driving receptor internalization, pilot screen, cell-based, FAP fluorogen, flow cytometry, validation set (AID 504459;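 active means percent response above 42, roughly 3 SD of non-fluorescent test compounds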;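 further: agonist-driven loss of surface beta2AR via internalization measured by FAP dye flow cytometry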). Particulars: Am2.2-beta2AR cells, FAP surface receptor flow cytometry; at 10 µM; stronger effect = higher value.
Chain of Beta-2 adrenergic receptor (Homo sapiens) (P07550 whole entry, looked up): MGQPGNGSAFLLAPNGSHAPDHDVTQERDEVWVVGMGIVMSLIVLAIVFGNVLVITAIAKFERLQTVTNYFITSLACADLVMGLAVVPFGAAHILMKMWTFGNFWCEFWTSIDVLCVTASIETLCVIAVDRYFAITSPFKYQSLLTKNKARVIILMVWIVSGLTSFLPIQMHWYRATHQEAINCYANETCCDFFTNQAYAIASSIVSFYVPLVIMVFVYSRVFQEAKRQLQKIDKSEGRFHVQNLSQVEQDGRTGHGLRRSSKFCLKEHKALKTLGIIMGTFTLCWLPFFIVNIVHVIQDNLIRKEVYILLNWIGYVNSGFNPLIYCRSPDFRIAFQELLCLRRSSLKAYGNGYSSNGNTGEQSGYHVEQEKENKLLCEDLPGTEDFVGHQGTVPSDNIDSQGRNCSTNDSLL
The target in experiment [10] is AP-2 complex subunit beta (Homo sapiens) (UniProt P63010). In words: inhibitors of arrestin peptide binding to AP2, pilot screen, biochemical, validation set, GST-AP2 beads, flow cytometry (AID 504541;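 active means inhibition above 54%, about 3 SD of non-fluorescent compounds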;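 further: AP2 carries R879A mutation and is captured from E. coli lysate; bead-bound FITC arrestin peptide fluorescence measuring arrestin peptide binding to AP2; 0% = DMSO wells and 100% = excess unlabeled arrestin peptide control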). Conditions: FITC arrestin peptide, at 10 µM, stronger effect = higher value, AP2 beta2 appendage fragment, R879A mutant.
Chain of AP-2 complex subunit beta (Homo sapiens) (P63010 whole entry, looked up, the tested form may be a part, one chain of several): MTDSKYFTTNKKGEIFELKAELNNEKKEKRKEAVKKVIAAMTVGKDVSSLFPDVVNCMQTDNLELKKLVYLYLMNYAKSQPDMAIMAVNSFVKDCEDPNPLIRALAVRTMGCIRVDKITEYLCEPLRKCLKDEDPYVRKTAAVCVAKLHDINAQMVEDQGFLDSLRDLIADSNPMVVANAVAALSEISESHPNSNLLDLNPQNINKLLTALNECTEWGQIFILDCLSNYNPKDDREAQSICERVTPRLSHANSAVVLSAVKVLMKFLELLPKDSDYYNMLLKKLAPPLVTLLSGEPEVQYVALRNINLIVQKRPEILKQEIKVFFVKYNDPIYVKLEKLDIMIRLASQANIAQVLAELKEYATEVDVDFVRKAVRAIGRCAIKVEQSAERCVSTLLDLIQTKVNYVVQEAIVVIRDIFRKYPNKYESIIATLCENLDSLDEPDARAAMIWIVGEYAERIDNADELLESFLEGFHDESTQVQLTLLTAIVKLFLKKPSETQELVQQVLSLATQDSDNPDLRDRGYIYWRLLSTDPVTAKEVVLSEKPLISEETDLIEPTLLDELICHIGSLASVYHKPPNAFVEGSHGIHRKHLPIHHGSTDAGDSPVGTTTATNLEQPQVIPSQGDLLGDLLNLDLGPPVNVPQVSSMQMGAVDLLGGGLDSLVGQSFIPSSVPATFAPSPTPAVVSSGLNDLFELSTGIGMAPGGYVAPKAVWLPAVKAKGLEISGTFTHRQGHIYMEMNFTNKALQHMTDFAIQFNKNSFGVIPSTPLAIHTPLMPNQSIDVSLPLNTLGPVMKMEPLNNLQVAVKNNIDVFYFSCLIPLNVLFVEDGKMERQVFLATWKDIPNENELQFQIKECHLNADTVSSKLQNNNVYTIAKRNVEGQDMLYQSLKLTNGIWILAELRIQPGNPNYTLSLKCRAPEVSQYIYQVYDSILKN
The nature of experiment [11]: yeast V-ATPase proton transport modulators, S. cerevisiae, pHLuorin, HTS validation (AID 504600; in the data active means response above about 15%;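 further: plate controls were DMSO for no effect and reference compound for full effect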). Conditions: S. cerevisiae pHLuorin cytosolic pH, at 10 µM, stronger effect = higher value.
The subject of experiment [12] is anti-desmoglein-3 scFv antibody binding to human DSG3. The experiment can be described thus: inhibitors of anti-DSG3 scFv binding to DSG3, pilot screen, biochemical, validation compound set, bead-based, flow cytometry (AID 588368;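 active means binding below the plate cutoff, the plate median minus 3 SD, with a reading above zero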;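 further: signal is the median channel fluorescence of bead-bound GFP antibody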). Conditions: Protein G beads, DSG3-Fc, scFv-GFP binding, at 10 µM, stronger effect = lower value.
A short description of experiment [13]: inhibitors of fungal efflux pumps CDR1, CDR2, MDR1, pilot screen, validation compound set, multiplex, phenotypic (AID 588506;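 active means efflux inhibition above 0.42, the validation set average plus 4 SD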;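 further: Nile Red retained in cells so higher fluorescence means more efflux inhibition; 0 = negative control wells and 1 = enniatin B 25 µM full block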). Conditions: S. cerevisiae pump-expressing triplex, Nile Red efflux flow cytometry; at 10 µM; stronger effect = higher value; the pumps come from Candida albicans.
The target of experiment [14] is ATP-binding cassette sub-family B member 6 (Homo sapiens) (UniProt Q9NP58). The experiment can be described thus: ABCB6 transporter inhibitors, pilot screen, K562-ABCB6 cells, flow cytometry, validation set (AID 588550;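 active means inhibition above the screen-wide mean plus 3 SD, about 51%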;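 further: 0% = DMSO wells and 100% = benzethonium chloride 70 µM positive control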). Conditions: K562-ABCB6 porphyrin accumulation, 1 h, at 10 µM, stronger effect = higher value.
Chain of ATP-binding cassette sub-family B member 6 (Homo sapiens) (Q9NP58 whole entry, looked up): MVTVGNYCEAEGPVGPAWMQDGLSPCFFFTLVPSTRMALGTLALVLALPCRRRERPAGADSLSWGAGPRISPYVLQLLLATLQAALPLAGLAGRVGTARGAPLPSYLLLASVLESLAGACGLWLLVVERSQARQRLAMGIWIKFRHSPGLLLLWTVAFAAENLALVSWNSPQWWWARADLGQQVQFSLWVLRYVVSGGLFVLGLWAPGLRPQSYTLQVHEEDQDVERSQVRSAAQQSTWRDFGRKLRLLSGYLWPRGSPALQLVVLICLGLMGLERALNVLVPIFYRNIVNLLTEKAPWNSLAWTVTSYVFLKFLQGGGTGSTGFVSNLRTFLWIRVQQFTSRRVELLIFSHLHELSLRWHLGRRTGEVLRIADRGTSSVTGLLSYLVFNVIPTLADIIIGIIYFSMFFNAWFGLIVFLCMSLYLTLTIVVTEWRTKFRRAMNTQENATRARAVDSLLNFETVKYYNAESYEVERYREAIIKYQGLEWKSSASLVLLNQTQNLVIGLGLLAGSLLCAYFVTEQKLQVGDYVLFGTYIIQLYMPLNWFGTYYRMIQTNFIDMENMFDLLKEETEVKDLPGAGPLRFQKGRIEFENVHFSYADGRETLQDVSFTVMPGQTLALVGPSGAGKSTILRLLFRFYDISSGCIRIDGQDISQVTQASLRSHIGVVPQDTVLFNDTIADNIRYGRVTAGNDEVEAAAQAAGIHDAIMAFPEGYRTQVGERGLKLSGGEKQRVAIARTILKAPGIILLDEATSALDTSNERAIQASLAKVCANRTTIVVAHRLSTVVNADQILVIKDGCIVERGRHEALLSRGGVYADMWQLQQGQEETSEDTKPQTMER
Experiment [15] can be described thus: promoters of myeloid differentiation in arrested cells, primary screen, cell-based, GFP/MAC1 double positive, flow cytometry, validation set (AID 588685;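 active means differentiation response of at least 50%, scaled between solvent and reference control, from cells with both markers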;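 further: compound exposure lasts four days before antibody staining and flow analysis; 0% = DMSO wells and 100% = 5 µM fulvestrant positive control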). Conditions: ER-HoxA9 marrow cells, stronger effect = higher value, normalized: vehicle 0, fulvestrant 100.
Experiment [16] is described as follows: modulators of MEP2-GFP levels in yeast, primary screen, S. cerevisiae, multiplex flow cytometry (AID 1867;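 active means GFP response, as percent of the DMSO control, above the screen-wide mean plus 3 SD, about 139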;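 further: median GFP channel fluorescence of barcode-gated MEP2-GFP cells measured by flow cytometry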). Conditions: S. cerevisiae MEP2-GFP strain, 3 h, at 10 µM, stronger effect = higher value, 100% means same as DMSO wells.

Results filed as inconclusive are left out. Calls of active or inactive are those of the source.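 How the source made its calls, unless noted: active means GFP signal, as percent of the solvent control, above the screen mean plus 3 SD, about 149; inconclusive means no reading because the compound's own fluorescence upset strain identification; inactive means the rest.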

From PubChem BioAssay come the findings set out here.

For orientation: inhibition means the relative decrease from the control value, in per cent. Consider `COc1ccc(C2C3C(C)=NN=C3CC(C)(O)C2C(C)=O)cc1` (stereo not given), for which the percent of DMSO control GFP in [1] is 99.5% (inactive). Besides, the percent response of DMSO control in experiment [2] was 97.7% (inactive). Further, in experiment [3], the GFP response vs DMSO was 94% (inactive). Moreover, the GFP response, % of DMSO in experiment [4] was 96.9% (inactive). In experiment [5], the double positive events worked out at 60.7%. The vesicle binding response in experiment [5] was 265% (inactive). Also, the inhibition in experiment [6] was 13.2% (inactive); in experiment [10], 12.8% (inactive); in experiment [14], 3% (inactive). For the same compound, the superoxide response (% of plate) in experiment [7] was 103% (inactive). Further, the aptamer binding inhibition in experiment [8] was 6% (inactive). Further, the response in experiment [9] was -1.78% (inactive); in experiment [11] it was 2.14% (inactive). Also, the binding (% of control) in experiment [12] is 101% (inactive). The efflux inhibition (fraction of control) in [13] is -0.21 (inactive). The differentiation response in experiment [15] is -18.4% (inactive).

As for `COc1ccc(NC(=O)C2C(=O)N(CCO)C3(C)CC2c2ccccc2O3)cc1` (stereo not given), the percent of DMSO control GFP in experiment [1] is 99.6% (inactive). For the same compound, the GFP response vs DMSO in [16] was 106% (inactive); in experiment [3] it was 79.8% (inactive). In experiment [2], the percent response of DMSO control is 104% (inactive). In experiment [5], this compound yielded a double positive events of 70.2%. Further, in experiment [5], the vesicle binding response is 158% (inactive). In addition, the results for the inhibition in [6], in experiment [10] and in experiment [14] were 5.49% (inactive), 6.58% (inactive) and 13% (inactive), respectively. Further, the superoxide response (% of plate) in experiment [7] is 96.6% (inactive). The aptamer binding inhibition in [8] is 3% (inactive). Also, the response is -2.11% (inactive) in [9] and -0.98% (inactive) in [11]. For the same compound, the binding (% of control) in [12] is 107% (inactive). Besides, the efflux inhibition (fraction of control) in [13] was -0.46 (inactive). Also, the differentiation response in experiment [15] was 5.73% (inactive).

Consider `CCOC(=O)c1c(C)oc2cc(Br)c(OC(C)C(=O)OCC)cc12` (stereo not given), for which the percent of DMSO control GFP in experiment [1] is 95% (inactive). The GFP response vs DMSO was 119% (inactive) in experiment [16] and 84.7% (inactive) in experiment [3]. Besides, in experiment [2], the percent response of DMSO control was 102% (inactive). Further, in experiment [5], the double positive events was 60.7%. Further, in experiment [5], the vesicle binding response was 238% (inactive). Further, the results for the inhibition in [6], in experiment [10] and in experiment [14] were 2.58% (inactive), 1.62% (inactive) and 12% (inactive), respectively. Also, the superoxide response (% of plate) in [7] was 93% (inactive). In addition, the aptamer binding inhibition in experiment [8] was 7% (inactive). Moreover, the values for the response in [9] and in experiment [11] were 4% (inactive) and -3.94% (inactive), respectively. For the same compound, in experiment [12], the binding (% of control) was 101% (inactive). Moreover, in experiment [13], the efflux inhibition (fraction of control) was -0.31 (inactive). The differentiation response in experiment [15] was -1.64% (inactive).

Take `NS(=O)(=O)c1cc2c(cc1Cl)NC(CSCc1ccccc1)=NS2(=O)=O`: the percent of DMSO control GFP in [1] was 97% (inactive). Further, the GFP response vs DMSO in experiment [16] is 119% (inactive); in experiment [3], 84.2% (inactive). Also, the percent response of DMSO control in experiment [2] was 118% (inactive). The compound further gave a double positive events in [5] of 40.1%. Further, the vesicle binding response in [5] was 27.2% (active). In addition, the inhibition in [6] is -6.15% (inactive); in experiment [10] it was -7.6% (inactive); in [14], 3% (inactive). The superoxide response (% of plate) in experiment [7] is 95.7% (inactive). In addition, in experiment [8], the aptamer binding inhibition was 2% (inactive). Besides, the response in experiment [9] was 5.55% (inactive); in experiment [11], 0.08% (inactive). Further, the binding (% of control) in experiment [12] was 103% (inactive). Further, the efflux inhibition (fraction of control) in [13] was -0.24 (inactive). For the same compound, the differentiation response in experiment [15] was 13.9% (inactive).

Turning to `CCCCC/C=C\C[C@H](O)/C=C/c1cccc(C[C@H](O)CCCCO)n1`, the percent of DMSO control GFP in [1] was 97.9% (inactive). In addition, the GFP response vs DMSO in [16] was 111% (inactive); in [3], 75.9% (inactive). The percent response of DMSO control in experiment [2] is 111% (inactive). Besides, the double positive events in experiment [5] came out at 52.3%. For the same compound, the vesicle binding response in experiment [5] was 41.1% (active). The inhibition is -3.24% (inactive) in experiment [6], -4.61% (inactive) in experiment [10] and 10% (inactive) in [14]. The superoxide response (% of plate) in experiment [7] was 116% (inactive). In experiment [8], the aptamer binding inhibition is 1% (inactive). Further, the response in experiment [9] was -7.36% (inactive); in [11], 1.37% (inactive). For the same compound, in [12], the binding (% of control) was 103% (inactive). Besides, the efflux inhibition (fraction of control) in experiment [13] was 0.16 (inactive). In experiment [15], the differentiation response is -2.46% (inactive).
